The targets below were run with Cc1cnc(Nc2ccc(OCCN3CCCC3)cc2)nc1Nc1cccc(S(=O)(=O)NC(C)(C)C)c1 [Fedratinib] (assay: percent of DMSO control binding (KINOMEscan); higher = weaker binding / less inhibition; extreme values may be limits of the assay). Settings: concentration: 100 nM.
Sequence of UniProt Q16584 (Q16584 whole entry, looked up): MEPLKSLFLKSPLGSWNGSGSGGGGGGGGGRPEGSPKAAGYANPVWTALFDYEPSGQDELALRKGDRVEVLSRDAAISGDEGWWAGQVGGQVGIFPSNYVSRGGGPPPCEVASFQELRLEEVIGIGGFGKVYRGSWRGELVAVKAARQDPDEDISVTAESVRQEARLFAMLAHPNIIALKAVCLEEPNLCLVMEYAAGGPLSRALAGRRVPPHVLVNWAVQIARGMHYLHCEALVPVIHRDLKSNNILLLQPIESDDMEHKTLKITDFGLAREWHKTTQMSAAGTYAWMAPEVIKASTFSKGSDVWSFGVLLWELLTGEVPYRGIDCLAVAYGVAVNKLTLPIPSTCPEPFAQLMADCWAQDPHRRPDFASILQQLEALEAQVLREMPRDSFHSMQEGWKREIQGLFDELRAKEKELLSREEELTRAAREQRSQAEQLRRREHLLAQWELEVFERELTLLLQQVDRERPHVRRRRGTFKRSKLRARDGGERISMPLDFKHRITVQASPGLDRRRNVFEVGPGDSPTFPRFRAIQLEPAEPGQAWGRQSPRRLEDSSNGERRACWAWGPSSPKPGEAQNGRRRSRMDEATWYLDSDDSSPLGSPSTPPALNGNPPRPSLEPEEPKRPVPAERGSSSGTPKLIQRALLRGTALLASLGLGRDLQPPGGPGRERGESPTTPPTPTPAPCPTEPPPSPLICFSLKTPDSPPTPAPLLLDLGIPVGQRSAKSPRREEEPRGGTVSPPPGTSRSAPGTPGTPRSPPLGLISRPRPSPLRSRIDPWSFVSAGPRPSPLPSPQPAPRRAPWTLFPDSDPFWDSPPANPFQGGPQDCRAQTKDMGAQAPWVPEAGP
Sequence of UniProt O75582 (O75582 whole entry, looked up): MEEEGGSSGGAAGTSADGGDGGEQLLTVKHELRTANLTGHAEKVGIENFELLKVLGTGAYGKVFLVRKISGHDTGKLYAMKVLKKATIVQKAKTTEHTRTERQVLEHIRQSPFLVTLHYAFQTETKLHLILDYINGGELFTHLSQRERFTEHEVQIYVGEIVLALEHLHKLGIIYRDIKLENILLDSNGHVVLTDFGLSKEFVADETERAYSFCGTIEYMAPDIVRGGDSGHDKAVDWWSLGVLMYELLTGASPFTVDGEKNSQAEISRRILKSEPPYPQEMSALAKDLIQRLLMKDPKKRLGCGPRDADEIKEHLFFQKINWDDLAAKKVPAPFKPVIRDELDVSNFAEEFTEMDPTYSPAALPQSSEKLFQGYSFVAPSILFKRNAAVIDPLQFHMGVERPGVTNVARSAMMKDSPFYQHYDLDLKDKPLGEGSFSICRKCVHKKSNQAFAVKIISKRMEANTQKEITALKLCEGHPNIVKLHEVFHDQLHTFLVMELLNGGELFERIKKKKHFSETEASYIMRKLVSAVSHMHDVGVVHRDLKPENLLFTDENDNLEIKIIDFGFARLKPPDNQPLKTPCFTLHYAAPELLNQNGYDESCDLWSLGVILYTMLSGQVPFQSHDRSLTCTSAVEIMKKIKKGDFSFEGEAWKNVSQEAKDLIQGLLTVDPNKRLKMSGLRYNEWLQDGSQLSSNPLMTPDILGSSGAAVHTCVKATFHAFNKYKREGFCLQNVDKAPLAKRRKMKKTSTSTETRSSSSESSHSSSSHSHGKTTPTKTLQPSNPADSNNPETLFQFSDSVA
Sequence of UniProt O94806 (O94806 whole entry): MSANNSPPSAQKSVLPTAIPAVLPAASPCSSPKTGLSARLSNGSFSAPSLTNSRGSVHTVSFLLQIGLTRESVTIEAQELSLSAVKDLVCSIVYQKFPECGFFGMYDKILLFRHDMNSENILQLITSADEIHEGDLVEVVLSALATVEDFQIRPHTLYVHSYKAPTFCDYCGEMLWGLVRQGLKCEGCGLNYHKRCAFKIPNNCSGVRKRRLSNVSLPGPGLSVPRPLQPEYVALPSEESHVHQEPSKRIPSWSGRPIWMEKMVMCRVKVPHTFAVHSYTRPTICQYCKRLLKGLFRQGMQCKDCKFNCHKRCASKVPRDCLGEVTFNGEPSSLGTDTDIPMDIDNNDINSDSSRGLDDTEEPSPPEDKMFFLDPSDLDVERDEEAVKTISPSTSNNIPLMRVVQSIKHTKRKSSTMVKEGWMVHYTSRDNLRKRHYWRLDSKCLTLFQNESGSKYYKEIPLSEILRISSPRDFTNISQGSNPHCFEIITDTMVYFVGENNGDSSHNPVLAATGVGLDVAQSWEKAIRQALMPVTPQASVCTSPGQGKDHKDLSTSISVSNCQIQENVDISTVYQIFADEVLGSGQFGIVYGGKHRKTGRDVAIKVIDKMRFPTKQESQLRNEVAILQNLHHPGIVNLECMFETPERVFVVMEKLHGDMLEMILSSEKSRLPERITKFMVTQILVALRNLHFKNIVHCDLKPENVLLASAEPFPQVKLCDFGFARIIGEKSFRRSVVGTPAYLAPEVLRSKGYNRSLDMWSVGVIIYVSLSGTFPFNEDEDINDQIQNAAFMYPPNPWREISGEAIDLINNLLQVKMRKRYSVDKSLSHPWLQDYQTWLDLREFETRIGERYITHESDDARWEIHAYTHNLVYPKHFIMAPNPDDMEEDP
Sequence of UniProt Q14164 (Q14164 whole entry): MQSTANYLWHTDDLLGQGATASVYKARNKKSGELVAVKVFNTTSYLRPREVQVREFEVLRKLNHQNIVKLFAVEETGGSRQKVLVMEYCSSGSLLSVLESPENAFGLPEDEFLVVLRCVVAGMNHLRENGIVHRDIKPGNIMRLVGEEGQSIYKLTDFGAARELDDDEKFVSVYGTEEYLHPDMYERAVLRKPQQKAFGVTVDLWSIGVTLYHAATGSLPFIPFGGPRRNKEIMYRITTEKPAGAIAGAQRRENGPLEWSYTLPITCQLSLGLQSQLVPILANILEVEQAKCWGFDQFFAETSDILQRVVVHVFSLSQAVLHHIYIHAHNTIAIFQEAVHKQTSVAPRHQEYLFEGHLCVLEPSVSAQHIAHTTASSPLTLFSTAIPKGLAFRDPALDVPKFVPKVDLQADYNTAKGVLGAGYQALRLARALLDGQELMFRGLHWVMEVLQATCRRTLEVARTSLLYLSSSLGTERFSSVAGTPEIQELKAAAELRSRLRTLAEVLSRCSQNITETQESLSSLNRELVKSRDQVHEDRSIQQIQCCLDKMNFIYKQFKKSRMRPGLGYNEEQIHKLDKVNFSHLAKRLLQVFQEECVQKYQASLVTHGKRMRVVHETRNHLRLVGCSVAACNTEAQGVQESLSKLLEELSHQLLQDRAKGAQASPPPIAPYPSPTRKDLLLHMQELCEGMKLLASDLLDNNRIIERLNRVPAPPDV
Sequence of UniProt Q9H1R3 (Q9H1R3 whole entry): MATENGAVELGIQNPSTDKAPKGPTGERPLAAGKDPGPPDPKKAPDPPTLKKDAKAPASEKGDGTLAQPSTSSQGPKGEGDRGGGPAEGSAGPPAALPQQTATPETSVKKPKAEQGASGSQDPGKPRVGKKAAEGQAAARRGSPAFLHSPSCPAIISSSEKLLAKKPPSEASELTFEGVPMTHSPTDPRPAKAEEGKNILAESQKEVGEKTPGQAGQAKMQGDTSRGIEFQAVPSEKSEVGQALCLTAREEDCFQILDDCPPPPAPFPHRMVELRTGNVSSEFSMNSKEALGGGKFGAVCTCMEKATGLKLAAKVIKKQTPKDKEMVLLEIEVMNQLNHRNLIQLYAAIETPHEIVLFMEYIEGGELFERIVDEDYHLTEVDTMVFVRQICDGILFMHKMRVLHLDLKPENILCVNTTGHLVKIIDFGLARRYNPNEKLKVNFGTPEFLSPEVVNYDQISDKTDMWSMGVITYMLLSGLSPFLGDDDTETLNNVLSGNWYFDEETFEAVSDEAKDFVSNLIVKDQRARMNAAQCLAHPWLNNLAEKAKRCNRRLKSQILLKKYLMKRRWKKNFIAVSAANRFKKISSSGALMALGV
Sequence of UniProt O15146 (O15146 whole entry): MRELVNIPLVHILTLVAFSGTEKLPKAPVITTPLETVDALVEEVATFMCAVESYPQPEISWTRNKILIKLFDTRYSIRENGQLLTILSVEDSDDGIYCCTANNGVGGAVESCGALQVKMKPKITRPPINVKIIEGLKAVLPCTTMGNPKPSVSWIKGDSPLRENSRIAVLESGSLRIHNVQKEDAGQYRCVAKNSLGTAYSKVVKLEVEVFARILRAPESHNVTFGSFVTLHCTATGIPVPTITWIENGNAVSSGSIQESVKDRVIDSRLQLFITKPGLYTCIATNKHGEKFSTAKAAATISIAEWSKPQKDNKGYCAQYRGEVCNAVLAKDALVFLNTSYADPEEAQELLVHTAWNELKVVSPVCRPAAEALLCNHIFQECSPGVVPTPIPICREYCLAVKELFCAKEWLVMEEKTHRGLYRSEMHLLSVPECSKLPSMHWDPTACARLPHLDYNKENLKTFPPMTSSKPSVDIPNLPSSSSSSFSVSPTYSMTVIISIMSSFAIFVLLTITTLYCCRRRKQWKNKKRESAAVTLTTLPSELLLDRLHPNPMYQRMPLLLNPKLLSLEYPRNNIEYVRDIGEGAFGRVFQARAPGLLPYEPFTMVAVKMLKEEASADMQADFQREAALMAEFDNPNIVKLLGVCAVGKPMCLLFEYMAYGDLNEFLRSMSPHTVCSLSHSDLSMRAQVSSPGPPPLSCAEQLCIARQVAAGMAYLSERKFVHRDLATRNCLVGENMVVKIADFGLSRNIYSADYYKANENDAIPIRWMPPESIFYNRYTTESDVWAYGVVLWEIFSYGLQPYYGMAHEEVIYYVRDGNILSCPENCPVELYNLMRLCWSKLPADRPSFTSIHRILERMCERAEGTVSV
In the case of FGFR4 (UniProt P22455), the “percent of DMSO control binding” value is reported as 100%. For NEK5 (UniProt Q6P3R8), the “percent of DMSO control binding” value was 94%. MUSK (UniProt O15146) was tested, and the “percent of DMSO control binding” value was 96%. With PAK7 (UniProt Q9P286) the “percent of DMSO control binding” value was 100%. TAK1 (UniProt O43318) was tested, and the “percent of DMSO control binding” value was 81%. For IKK-epsilon (UniProt Q14164), the “percent of DMSO control binding” value was 57%. With WEE2 (UniProt P0C1S8) the “percent of DMSO control binding” value was 100%. With DCAMKL2 (UniProt Q8N568) the “percent of DMSO control binding” value was 97%. For PKN2 (UniProt Q16513), the “percent of DMSO control binding” value was 100%. With ROCK1 (UniProt Q13464) the “percent of DMSO control binding” value was 40%. PRKD3 (UniProt O94806) was tested, and the “percent of DMSO control binding” value was 100%. LATS2 (UniProt Q9NRM7) was tested, and the “percent of DMSO control binding” value was 89%. With OSR1 (UniProt O95747) the “percent of DMSO control binding” value was 91%. For TTK (UniProt P33981), the “percent of DMSO control binding” value was 75%. For EPHB4 (UniProt P54760), the “percent of DMSO control binding” value was 100%. With TAOK3 (UniProt Q9H2K8) the “percent of DMSO control binding” value was 60%. For ACVR2A (UniProt P27037), the “percent of DMSO control binding” value was 100%. For AMPK-alpha1 (UniProt Q13131), the “percent of DMSO control binding” value was 100%. ERBB3 (UniProt P21860) was tested, and the “percent of DMSO control binding” value was 97%. For “RPS6KA5(Kin.Dom.2-C-terminal) (UniProt O75582)”, the “percent of DMSO control binding” value was 97%. For MAP3K15 (UniProt Q6ZN16), the “percent of DMSO control binding” value was 61%. For ALK(L1196M) (UniProt Q9UM73), the “percent of DMSO control binding” value was 67%. For MLK3 (UniProt Q16584), the “percent of DMSO control binding” value was 100%. With MTOR (UniProt P42345) the “percent of DMSO control binding” value was 87%. For SRMS (UniProt Q9H3Y6), the “percent of DMSO control binding” value was 70%. For BTK (UniProt Q06187), the “percent of DMSO control binding” value was 87%. With GCN2(Kin.Dom.2,S808G) the “percent of DMSO control binding” value was 61%. For CDC2L5 (UniProt Q14004), the “percent of DMSO control binding” value was 78%. For PRKG1 (UniProt Q13976), the “percent of DMSO control binding” value was 100%. With PIK3CG (UniProt P48736) the “percent of DMSO control binding” value was 100%. In the case of MEK1 (UniProt Q02750), the “percent of DMSO control binding” value is reported as 62%. For ROS1 (UniProt P08922), the “percent of DMSO control binding” value was 88%. In the case of MYLK2 (UniProt Q9H1R3), the “percent of DMSO control binding” value is reported as 100%. INSRR (UniProt P14616) was tested, and the “percent of DMSO control binding” value was 100%. In the case of STK36 (UniProt Q9NRP7), the “percent of DMSO control binding” value is reported as 100%. In the case of BIKE (UniProt Q9NSY1), the “percent of DMSO control binding” value is reported as 7.4%. For DAPK2 (UniProt Q9UIK4), the “percent of DMSO control binding” value was 16%.

Reference: the supplement of paper PMC10382584, “Macrocyclization of linear molecules by deep learning to facilitate macrocyclic drug candidates discovery” (Nature Communications, 2023)
